The values that follow come from PubChem BioAssay.

Test [1] relates to F380Y. The experiment in a line: modulators of BK channel variants, profiling panel, selectivity assay, cell-based, U2OS BacMam, thallium flux, beta subunits (AID 1259406).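 Note: initial slope of Thallos dye fluorescence rise after thallium is added; log ratio against the mean of 0.3% DMSO vehicle wells on the same plate.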 The note with it: at 30 µM.
Test [2] deals with F380Y/beta1. The description is as above. As to conditions: at 30 µM.
Test [3] relates to F380Y/beta2Delta. The test is described as above. As to conditions: at 30 µM.
Test [4] has as its system F380Y/beta4. The description is as above. As to conditions: at 30 µM.
Test [5] deals with Calcium-activated potassium channel subunit alpha-1 (Homo sapiens) + Leucine-rich repeat-containing protein 26 (Homo sapiens) (UniProt Q12791+Q2I0M4). The test is described as above. The note with it: F380Y/Slo1WT/gamma1, at 30 µM.
In test [6] the test system is R275C. Described as above. The note with it: at 30 µM.
In test [7] the test system is R275C/beta1. Described as above. As to conditions: at 30 µM.
For test [8], the system named is R275C/beta2Delta. Described as above. The note with it: at 30 µM.
Test [9] relates to R275C/beta4. The test is described as above. The note with it: at 30 µM.
In test [10] the test system is R275C/Slo1WT/beta2. Described as above. As to conditions: at 30 µM.
Test [11] in a line: antimalarial activity against Dd2 strain (AID 2302;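 active = growth inhibition above 50% at the single 2 µM test dose, taken to imply half-maximal potency below 2 µM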;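 note: 0% = DMSO untreated growth and 100% = chloroquine plus artemisinin killed control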). As to conditions: P. falciparum Dd2 in RBCs, LDH growth readout, 72 h; at 2 µM; active compounds read high.
Test [12] in a line: HepG2 cytotoxicity, primary screen, cytotoxicity control for P. falciparum antimalarial project, cell-based, ATP luminescence (AID 2303;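 active = inhibition above 50%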;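 note: 0% = DMSO wells and 100% = digitonin-killed cells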). As to conditions: HepG2 viability, 24-48 h, at 10 µM, active compounds read high.
In test [13] the target is L-lactate dehydrogenase (Plasmodium falciparum (isolate CDC / Honduras)) (UniProt Q27743). The experiment in a line: PfLDH activity inhibition – cell lysate, 3D7 strain, counter-screen for P. falciparum growth inhibition project (AID 2304; call rule not given here;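 note: 0% = vehicle and 100% = reference inhibitor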). The note with it: P. falciparum 3D7 crude extract, LDH APAD/NBT absorbance; at 2 µM; active compounds read high. (Counterscreens check selectivity or assay interference.)

Test [14] can be described thus: inhibition of 3D7 malaria parasite growth – strain 3D7 (AID 2306; call rule not given here;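 note: 0% = DMSO wells and 100% = chloroquine plus artemisinin control wells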). The note with it: P. falciparum 3D7 erythrocytic growth, LDH absorbance, 72 h; at 2 µM; active compounds read high.
Test [15] deals with Protein kinase 7 (PK7), Plasmodium falciparum 3D7 (PF3D7_0213400) (UniProt Q7YTF7). The experiment in a line: inhibition of Plasmodium PK7 catalytic activity – biochemical, TCAMS antimalarial set, Kinase-Glo luminescence (AID 1159587; call rule not given here). As to conditions: recombinant PfPK7, Kinase-Glo ATP depletion luminescence. (In general: In Kinase-Glo more light means more ATP remaining.)
For test [16], the target named is Calcium-dependent protein kinase 4 (Plasmodium falciparum (isolate 3D7)) (UniProt Q8IBS5). The experiment in a line: PfCDPK4 kinase inhibitors, biochemical, TCAMS library (AID 1159588; cut-off not given, nearly all actives have IC50 up to about 0.91 µM). As to conditions: recombinant PfCDPK4, Kinase-Glo ATP depletion luminescence.

Unmarked numbers belong to inactive results. For some assays here: Results with a measured potency or affinity are listed apart. Activity calls are given as the source filed them.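 Rule for the calls, unless noted: active = thallium flux through the channel raised or lowered by more than 3 SD from vehicle-only wells, actives on both sides; inactive = the rest.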

Chain of Protein kinase 7 (PK7), Plasmodium falciparum 3D7 (PF3D7_0213400) (Q7YTF7 1-343): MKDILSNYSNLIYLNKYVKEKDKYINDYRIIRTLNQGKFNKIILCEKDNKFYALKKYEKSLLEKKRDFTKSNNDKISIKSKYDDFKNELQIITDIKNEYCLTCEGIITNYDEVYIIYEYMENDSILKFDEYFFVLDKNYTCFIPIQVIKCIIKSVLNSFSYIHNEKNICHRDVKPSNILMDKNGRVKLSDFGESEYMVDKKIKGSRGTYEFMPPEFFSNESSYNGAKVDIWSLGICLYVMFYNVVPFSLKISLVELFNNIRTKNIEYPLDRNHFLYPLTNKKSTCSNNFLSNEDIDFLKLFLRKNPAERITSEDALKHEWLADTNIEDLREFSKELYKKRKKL
Chain of Calcium-activated potassium channel subunit alpha-1 (Homo sapiens) + Leucine-rich repeat-containing protein 26 (Homo sapiens) (Q2I0M4 whole entry, looked up, one chain of several): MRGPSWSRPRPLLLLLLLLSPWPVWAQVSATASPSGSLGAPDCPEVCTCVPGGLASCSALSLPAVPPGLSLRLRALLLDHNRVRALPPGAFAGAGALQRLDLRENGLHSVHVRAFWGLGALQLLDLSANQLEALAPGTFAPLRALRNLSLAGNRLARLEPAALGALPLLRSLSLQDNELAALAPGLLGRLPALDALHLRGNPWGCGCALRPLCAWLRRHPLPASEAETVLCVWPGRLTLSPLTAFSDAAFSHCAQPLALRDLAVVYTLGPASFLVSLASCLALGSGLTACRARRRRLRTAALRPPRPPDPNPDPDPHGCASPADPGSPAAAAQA
Chain of L-lactate dehydrogenase (Plasmodium falciparum (isolate CDC / Honduras)) (Q27743 whole entry, looked up): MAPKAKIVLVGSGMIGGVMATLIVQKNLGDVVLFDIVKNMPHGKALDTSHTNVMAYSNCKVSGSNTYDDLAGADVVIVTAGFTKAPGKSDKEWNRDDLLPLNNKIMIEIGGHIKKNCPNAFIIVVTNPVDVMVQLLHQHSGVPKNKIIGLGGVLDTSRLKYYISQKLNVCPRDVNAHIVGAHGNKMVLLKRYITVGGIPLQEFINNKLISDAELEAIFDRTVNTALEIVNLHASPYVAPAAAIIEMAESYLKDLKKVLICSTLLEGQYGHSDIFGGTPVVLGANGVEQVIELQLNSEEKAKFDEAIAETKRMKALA
Chain of Calcium-dependent protein kinase 4 (Plasmodium falciparum (isolate 3D7)) (Q8IBS5 whole entry, looked up): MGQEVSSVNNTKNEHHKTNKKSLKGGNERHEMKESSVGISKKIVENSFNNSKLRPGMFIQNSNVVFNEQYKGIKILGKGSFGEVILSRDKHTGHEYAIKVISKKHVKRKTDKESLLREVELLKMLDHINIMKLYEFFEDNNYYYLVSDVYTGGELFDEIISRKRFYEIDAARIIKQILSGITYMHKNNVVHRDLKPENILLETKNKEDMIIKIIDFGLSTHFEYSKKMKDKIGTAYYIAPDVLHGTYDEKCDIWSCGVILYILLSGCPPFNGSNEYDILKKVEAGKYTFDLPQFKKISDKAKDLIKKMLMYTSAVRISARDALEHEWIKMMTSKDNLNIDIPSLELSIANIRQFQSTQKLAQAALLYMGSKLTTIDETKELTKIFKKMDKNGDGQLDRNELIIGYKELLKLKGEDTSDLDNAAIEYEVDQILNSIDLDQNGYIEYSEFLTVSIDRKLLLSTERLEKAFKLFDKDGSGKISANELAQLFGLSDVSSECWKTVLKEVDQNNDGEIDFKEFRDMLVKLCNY

Turning to `CN(C)C=NC(=O)c1sc(S(C)(=O)=O)c2c1CCC=C2`, the log fold change Tl+ flux in [1] was 0.147 (active); in test [2] it was 0.036; in test [3], -0.00643; in test [4] it was 0.00437; in [5] it was -0.0666; in test [6], 0.00156. Further, the log fold change Tl+ flux is -0.0344 in [7], 0.00771 in test [8], -0.00153 in [9] and 0.0518 in [10].
Consider `CC(C)(C)OC(=O)N1CCC(c2nc(-c3ccc(Cl)s3)cs2)CC1`, for which the log fold change Tl+ flux in test [1] is 0.0108; in test [2] it was 0.0589; in [3], -0.0352; in test [4] it was -0.0115; in test [5], -0.0565; in test [6], -0.00778. The log fold change Tl+ flux in [7] was 0.0364; in test [8], 0.0302; in test [9], 0.0463; in [10], 0.0374.
With `Cc1ccccc1C=C1N=C(c2ccccc2)OC1=O`, the log fold change Tl+ flux in test [1] is -0.012; in [2], 0.0199; in test [3], 0.0497; in test [4], -0.0336; in test [5] it was -0.00351; in [6], -0.000743. Moreover, the log fold change Tl+ flux was 0.036 in test [7], 0.0102 in [8], 0.00185 in test [9] and 0.0353 in test [10].
Take `Cc1ccc(C(C)NC(=O)c2ccc(Cl)c(Cl)c2)c(C)c1` (stereo unspecified): the log fold change Tl+ flux was -0.0383 in test [1]; -0.0447 in test [2]; -0.0218 in test [3]; -5.9e-05 in test [4]; -0.119 (active) in [5]; -0.0401 in test [6]. The log fold change Tl+ flux was 0.0121 in [7], -0.00757 in [8], 0.00443 in test [9] and -0.0265 in test [10].
Usually inhibition stands for how much of the control response was suppressed. In the case of `Cn1cc(-c2ccnc3[nH]c(-c4cccc(CNC5CCC(O)CC5)c4)cc23)cn1` (stereo unspecified), the growth inhibition is 82% (active) in test [11] and 95% (active) in [14]. Further, the inhibition in test [12] was 48%; in [13], 2%. The outcome in [15] and in test [16] was inactive.
For `COC(=O)C1=C(C)NC(C)=C(C(=O)OC)C1c1ccccc1`, the log fold change Tl+ flux in test [1] is -0.0145; in test [2], 0.00442; in [3], -0.0123; in test [4], 0.0301; in test [5], 0.0229; in test [6], 0.00578. For the same molecule, the log fold change Tl+ flux in test [7] is 0.033; in [8], -0.018; in test [9], 0.0507; in [10] it was 0.0172.
Consider `CS(=O)(=O)Cc1ccc(Nc2nccc(-c3c(-c4cccc(NC(=O)C5CCCCC5)c4)nn4ncccc34)n2)cc1`, for which the growth inhibition in test [11] is 99% (active); in test [14], 98% (active). Further, the inhibition in [12] was 31%; in [13], 0%. In addition, the outcome in test [15] was inactive.
On to `CC(C)(C)NC(=S)NNc1c(Cl)cncc1Cl`, for which the log fold change Tl+ flux in test [1] was -0.00302; in test [2], -0.0136; in test [3], -0.0137; in test [4] it was -0.0352; in test [5] it was -0.035; in [6], 0.0328. Besides, the log fold change Tl+ flux in test [7] is 0.0635; in [8], 0.00425; in test [9], -0.00379; in test [10], 0.0133.
`Cn1cnc([N+](=O)[O-])c1Sc1cccs1`: the log fold change Tl+ flux in [1] was 0.0486; in test [2] it was 0.0187; in [3], 0.0459; in [4], 0.0453; in test [5], 0.029; in test [6], 0.00916. For the same molecule, the log fold change Tl+ flux in test [7] is 0.0118; in test [8], 0.0288; in test [9] it was 0.0285; in test [10], 0.0293.
Take `Cc1ccc(S(=O)(=O)c2ncsc2SCc2ccc(Cl)cc2Cl)cc1`: the log fold change Tl+ flux in [1] was 0.0356; in test [2], -0.0176; in [3] it was 0.0366; in test [4], -0.0184; in test [5], 0.00897; in test [6], -0.00241. Besides, the log fold change Tl+ flux is 0.0419 in test [7], -0.0166 in [8], -0.0112 in test [9] and -0.00155 in test [10].
With `O=C(O)c1ccccc1C(=O)NCc1ccccc1OC(F)(F)F`, the log fold change Tl+ flux was -0.05 in test [1]; -0.0181 in test [2]; -0.0248 in [3]; 0.0063 in test [4]; -0.076 in test [5]; -0.0155 in [6]. For the same molecule, the log fold change Tl+ flux is -0.0505 in test [7], -0.0385 in test [8], -0.0255 in [9] and 0.0015 in test [10].
For the molecule `O=c1c(Cl)c(N2CCOCC2)cnn1-c1cnc2ccccc2n1`, the log fold change Tl+ flux in [1] is -0.0015; in test [2], 0.00611; in [3], 0.0635; in [4], 0.0417; in [5], 0.0667; in [6], 0.00311. The log fold change Tl+ flux in test [7] is -0.0364; in test [8], 0.032; in test [9] it was -0.0173; in [10], 0.0145.
As for `CC1(C)CC(=O)C=C(NCCCCCCCCNC2=CC(=O)CC(C)(C)C2)C1`, the log fold change Tl+ flux was 0.000907 in [1]; 0.0262 in test [2]; 0.0043 in test [3]; 0.0246 in [4]; -0.0867 in test [5]; -0.0564 in test [6]. Moreover, the log fold change Tl+ flux in test [7] was -0.0828; in test [8] it was -0.0562; in test [9] it was -0.0723; in test [10] it was -0.149 (active).
For `CCOC(=O)c1c[nH]n2c(=O)c3c(nc12)CCC3`, the log fold change Tl+ flux in [1] is 0.0447; in test [2], 0.0491; in test [3] it was 0.00798; in test [4], -0.00836; in test [5], -0.00512; in test [6], -0.0014. Moreover, the log fold change Tl+ flux in test [7] was 0.00358; in test [8] it was 0.00309; in test [9], 0.0387; in test [10] it was -0.0235.
Consider `Oc1c(Cl)c(Cl)c(Cl)c2ccccc12`, for which the log fold change Tl+ flux is 0.503 (active) in test [1]; 0.627 (active) in test [2]; 0.473 (active) in test [3]; 0.484 (active) in test [4]; 0.395 (active) in test [5]; 0.519 (active) in test [6]. Further, the log fold change Tl+ flux in test [7] is 0.527 (active); in [8] it was 0.304 (active); in test [9] it was 0.702 (active); in test [10], 0.141 (active).
Consider `NS(=O)(=O)c1cccc(NC(=O)c2cccnc2Oc2ccccc2)c1`, for which the log fold change Tl+ flux in test [1] was -0.000714; in [2] it was 0.008; in test [3] it was 0.0103; in test [4], -0.015; in test [5], -0.0607; in test [6], -0.0268. Besides, the log fold change Tl+ flux in test [7] was -0.0191; in [8], 0.01; in [9], 0.00433; in test [10], -0.0182.
Take `O=C(NC(=O)c1ccccc1Oc1ccc(Cl)cc1Cl)Nc1cc(Cl)cc(Cl)c1`: the log fold change Tl+ flux in test [1] is 0.0204; in [2], 0.0216; in test [3], -0.00408; in test [4], -0.00832; in [5], 0.0199; in test [6], 0.0363. The log fold change Tl+ flux in test [7] is -0.0332; in [8] it was 0.00447; in test [9], 0.0362; in test [10] it was -0.00947.
Regarding `CS(=O)(=O)Cc1ccc(Nc2nccc(-c3c(-c4cccc(NC(=O)c5c(F)cccc5F)c4)nn4ccccc34)n2)cc1`, the growth inhibition in test [11] was 75% (active); in test [14], 99% (active). Moreover, the inhibition in [12] is 78% (active); in test [13], 0%. Besides, in test [15], the outcome was inactive.
Consider `CCOC(=O)Cn1c(=O)ccc2c(C)cc(C)nc21`, for which the log fold change Tl+ flux in test [1] is 0.0287; in [2], -0.0128; in [3], 0.0236; in test [4], -0.0078; in test [5] it was 0.0102; in [6] it was -0.00247. Also, the log fold change Tl+ flux is -0.0331 in test [7], 0.00136 in test [8], 0.00241 in test [9] and -0.00135 in [10].
